Compounds with a hit are over-represented: about 7.6% of the library has one in this group of screens.
hERG WT inh: blocks the wildtype human KCNH2 potassium channel; Q12809; U2OS, BacMam KCNH2, thallium flux FluxOr; active compounds read low; activity change, % at 1.84 µM; 0.37% of 340,000 active;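 active means maximum activity change below -70%; inconclusive means maximum activity change between -70% and -50%; inactive means maximum activity change above -50%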
Target sequence (Q12809 whole entry, looked up): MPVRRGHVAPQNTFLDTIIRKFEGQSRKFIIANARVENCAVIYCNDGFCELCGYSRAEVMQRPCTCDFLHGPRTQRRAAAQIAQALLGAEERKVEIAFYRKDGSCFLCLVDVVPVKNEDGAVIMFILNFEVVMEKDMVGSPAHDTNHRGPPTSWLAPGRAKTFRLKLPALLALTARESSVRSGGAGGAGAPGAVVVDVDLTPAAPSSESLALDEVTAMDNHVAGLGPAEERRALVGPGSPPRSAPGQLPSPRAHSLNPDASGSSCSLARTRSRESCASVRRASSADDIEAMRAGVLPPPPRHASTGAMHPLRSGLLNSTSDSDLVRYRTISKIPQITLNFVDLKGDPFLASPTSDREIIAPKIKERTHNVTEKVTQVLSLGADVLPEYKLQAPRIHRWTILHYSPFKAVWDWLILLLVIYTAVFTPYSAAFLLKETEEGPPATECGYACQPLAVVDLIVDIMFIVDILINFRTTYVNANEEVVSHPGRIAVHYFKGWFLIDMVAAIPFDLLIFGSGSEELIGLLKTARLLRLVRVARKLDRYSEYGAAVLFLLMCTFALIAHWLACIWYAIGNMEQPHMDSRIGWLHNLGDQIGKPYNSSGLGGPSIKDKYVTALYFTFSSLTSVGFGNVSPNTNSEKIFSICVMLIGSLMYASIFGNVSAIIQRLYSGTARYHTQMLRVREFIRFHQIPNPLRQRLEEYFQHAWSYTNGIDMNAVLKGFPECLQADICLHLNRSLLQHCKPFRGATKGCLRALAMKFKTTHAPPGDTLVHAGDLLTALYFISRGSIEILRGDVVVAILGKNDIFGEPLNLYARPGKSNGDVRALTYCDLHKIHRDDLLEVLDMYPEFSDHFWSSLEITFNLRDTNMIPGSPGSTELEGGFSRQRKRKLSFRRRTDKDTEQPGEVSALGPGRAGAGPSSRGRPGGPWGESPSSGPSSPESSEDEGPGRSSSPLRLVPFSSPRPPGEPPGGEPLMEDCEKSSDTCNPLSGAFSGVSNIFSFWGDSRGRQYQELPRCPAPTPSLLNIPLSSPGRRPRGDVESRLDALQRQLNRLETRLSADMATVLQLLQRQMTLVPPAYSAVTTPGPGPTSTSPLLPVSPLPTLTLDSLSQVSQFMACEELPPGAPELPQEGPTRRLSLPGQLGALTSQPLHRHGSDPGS
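U2OS cells were transduced with wild-type KCNH2 virus (2.03 x 10^8 / mL) for 4 h at room temperature, then cultured overnight at 37 C. Thallium flux was read with FluxOr dye. Rate constants were normalized to DMSO controls.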
KCNH2 3.1 inh: inhibitors of human KCNH2 3.1 potassium channel isoform; U2OS KCNH2 3.1, thallium flux FluxOr; active compounds read low; activity change, % (tested at about 1.8 µM); 0.95% of 340,000 active;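 active means maximum activity change below -70%; inconclusive means maximum activity change from -70% to -50%; inactive means maximum activity change above -50%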;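 further: thallium influx rate constant from kinetic fluorescence after stimulation buffer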
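FluxOr-based Tl+ influx in U2OS cells transduced with KCNH2 3.1 virus; rate constants normalized to DMSO controls.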
KB-3-1 tox: kills parental KB-3-1 adenocarcinoma cells; KB-3-1 viability, CellTiter-Glo ATP luminescence, 72 h; Potency, µM (highest dose often 46.1 µM), most hits filed as cytotoxic; 1.4% of 400,000 active; AID 1347075; further: nearly all actives have a fitted effect of over 60% in size
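Viability of parental KB-3-1 cells, measured by CellTiter-Glo luminescence, followed a 72 h incubation at 37 °C with pinned compounds in phenol-red-free DMEM containing 10% FBS.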
KB-V1 cytotox: KB-V1 MDR subline cytotoxicity; Potency, µM (highest dose often 46.1 µM), usual class: cytotoxic; KB-V1 MDR cells viability, CellTiter-Glo, 72 h; 3.4% of 400,000 active; further: nearly all actives have a fitted effect of over 60% in size
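Readout: CellTiter-Glo luminescence, 10 min after addition. Cells: KB-V1 MDR subline, 72 h at 37 degrees C with compound. Analysis: corrected, normalized data fitted to concentration-effect curves.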
MCF10A rereplic: DNA re-replication induction in MCF 10a cells | Potency, µM (titrated, usually from 46.1 µM), usual class: activators | MCF 10A DNA re-replication, Hoechst nuclear intensity, 48 h | 2.9% of 350,000 active; further: nearly all actives have a fitted effect of over 50% in size
SW480 rereplic: induces DNA re-replication in SW480 colon adenocarcinoma cells. SW480 DNA re-replication, Hoechst DNA content imaging, 48 h. Potency, µM (highest dose often 46.1 µM), actives largely listed as activators. 1.8% of 340,000 active; further: nearly all actives have a fitted effect of over 55% in size
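First, 250 cells per well were seeded. Next, compound or vehicle (23 nL) was pinned in, plates sat 48 hr at 37 C. Finally Hoechst was added for 40 min before fluorescence scanning.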
Large screens that a line does not name were inactive; ! = not active in a repeat. Unless noted, the call rests on the fitted dose curve; in most records, active means well fitted curve in the direction sought with a large enough effect; inconclusive means small, poorly fitted or top-dose-only effect, or another doubt; inactive means no such curve, though single readings can be large; an effect the other way counts as inactive or inconclusive.

Cc1ccc2c(c1)-c1c(cnc3cc(-c4ccc(Cl)cc4)nn13)CO2	KB-V1 cytotox inconclusive (no result: hERG WT inh, KCNH2 3.1 inh, MCF10A rereplic, SW480 rereplic)
CCOC(=O)Cc1csc(NC(=O)CCc2ccc(S(=O)(=O)N3CCOCC3)cc2)n1	MCF10A rereplic inconclusive, SW480 rereplic 23µM
Cc1ccc(S(=O)(=O)CCSC(=N)N)cc1	MCF10A rereplic 18µM, SW480 rereplic 6.5µM
COc1ccc(-n2cc(CNCCCn3ccnc3)c(-c3cccc(F)c3)n2)cc1	MCF10A rereplic inconclusive, SW480 rereplic inconclusive
C/C(=N/Nc1ccc(C(=O)O)cc1)c1ccc2c(c1)Nc1ccccc1S2	MCF10A rereplic 16µM, SW480 rereplic 18µM
CCOc1cc(/C=C2\SC(=N)N(c3nccs3)C2=O)ccc1OCCN1CCOCC1	KB-V1 cytotox 7.31µM, SW480 rereplic inconclusive
CCCN(C(=O)CCc1nc(-c2ccc(OC)cc2)no1)c1ccccc1F	none (no result: hERG WT inh, KCNH2 3.1 inh, MCF10A rereplic, SW480 rereplic)
C=CCn1c(SCC(=O)NC2CC2)nnc1-c1cccc(OC)c1	none
COc1ccc(N2CCN(CCCNC(=O)Cn3c(=O)c4cccn4c4ccccc43)CC2)cc1	none
Cc1ccc(S(=O)(=O)Nc2ccc3c(c2)CCC3)cc1	KB-3-1 tox inconclusive, KB-V1 cytotox 21µM
Cc1ccc2c(c1)C(=O)C(=O)N2CC(=O)Nc1ccc(N2CCOCC2)cc1	none
CCN1CCN(CCCNC(=O)Cn2c(-c3cccs3)cc3cc(F)ccc32)CC1	none (no result: hERG WT inh, KCNH2 3.1 inh, MCF10A rereplic, SW480 rereplic)
O=S(=O)(N(Cc1ccccc1)[C@H](CO)Cc1ccccc1)N(Cc1ccccc1)[C@H](CO)Cc1ccccc1	MCF10A rereplic 23µM (no result: hERG WT inh, KCNH2 3.1 inh)
O=C(NC1CC1)c1cccc(NC(=O)c2cnn(-c3ccccc3)n2)c1	KB-V1 cytotox 15µM
N#Cc1sc2nc(-c3ccccc3)cc(-c3ccco3)c2c1N	MCF10A rereplic inconclusive, SW480 rereplic inconclusive
Cc1cc2cc(C=C(C#N)C#N)c(Cl)nc2cc1C	MCF10A rereplic 18µM, SW480 rereplic inconclusive
O=C(Nc1nnc(-c2ccncc2)s1)Nc1ccc(Cl)cc1F	none (no result: hERG WT inh, KCNH2 3.1 inh, MCF10A rereplic, SW480 rereplic)
CCCn1c(SCC(=O)N2CCc3ccccc3C2)nc2c1c(=O)n(C)c(=O)n2C	KB-V1 cytotox 3.66µM
Cc1ccc(C)c(N2CCN(C(=O)Cn3ncc4ccsc4c3=O)CC2)c1	KB-3-1 tox 16µM, KB-V1 cytotox 4.1µM (no result: hERG WT inh, KCNH2 3.1 inh, MCF10A rereplic, SW480 rereplic)
CC1(C)CC(=O)C2=C(C1)N=C1c3ccccc3C(=O)C1C2c1ccc(Cl)cc1 (stereo unspecified)	KB-3-1 tox inconclusive, KB-V1 cytotox inconclusive
CC1=C(C(=O)N2CCOCC2)CC(CC(=O)NCCCCc2ccccc2)C(=O)N1CCCN1CCCC1=O (stereo unspecified)	KB-V1 cytotox inconclusive (no result: MCF10A rereplic, SW480 rereplic)
CC(C)(C)NC(=O)CN(C(=O)CCC(=O)Nc1nccs1)c1ccc(F)c(Cl)c1	none
CCOC(=O)c1c(-c2ccc(F)cc2)csc1NC(=O)c1c(-c2ccccc2)noc1C	KB-V1 cytotox inconclusive, MCF10A rereplic inconclusive, SW480 rereplic inconclusive
CCCSCCCNC(=O)c1sc2nc(C)cc(C)c2c1-n1cccc1	none (no result: hERG WT inh, KCNH2 3.1 inh, MCF10A rereplic, SW480 rereplic)
CCOc1ccc(NC(=S)N(Cc2ccc(N(C)C)cc2)Cc2ccco2)cc1	KB-V1 cytotox 15µM
CCOCCOC(=O)c1[nH]c2c(c1C)C(=O)CC(c1ccccc1)C2 (stereo unspecified)	KB-3-1 tox 0.92µM, KB-V1 cytotox 1µM, MCF10A rereplic inconclusive, SW480 rereplic 0.52µM
COc1ccc2nc(NC(=O)C3CCCN3S(=O)(=O)c3ccc(C)cc3)sc2c1 (stereo unspecified)	KB-V1 cytotox 18µM
COc1ccc(/C=C/C(=O)c2ccc(O)cc2)cc1COc1ccc(F)cc1	none
CN(c1ccc(C(=O)NC2CCCCC2)cc1)S(=O)(=O)c1ccccc1	KB-V1 cytotox inconclusive, MCF10A rereplic inconclusive
CCOc1cc(S(=O)(=O)N2CCN(c3ccc(F)cc3)CC2)c(OCC)cc1-n1cnnn1	hERG WT inh -76.2, KCNH2 3.1 inh -78.7
Cc1ccccc1-c1nnc(SCC(=O)NC2CCCCC2)o1	none
Cc1cc2nc(CN(C)C(=O)C3CCC(=O)N(C4CCCC4)C3)[nH]c2cc1C (stereo unspecified)	none (no result: MCF10A rereplic, SW480 rereplic)
CCOc1ccc(Br)cc1S(=O)(=O)NC1CCCC1	KB-V1 cytotox 16.4µM
O=C(NCc1ccc2c(c1)OCO2)c1ccc(Cl)c(S(=O)(=O)N2CCOCC2)c1	KCNH2 3.1 inh -94
COc1cccc(OCc2nc3ncc(Br)cc3[nH]2)c1	KB-3-1 tox 5.8µM, KB-V1 cytotox 1µM
CN1/C(=C\C(=O)c2cccnc2)Sc2ccccc21	KB-V1 cytotox inconclusive, SW480 rereplic 7.31µM
C/C(=N\N1CCN(C)CC1)c1ccc(Cl)c(Cl)c1	none
N/C(=N\OC(=O)COc1ccc(Cl)cc1Cl)c1cccnc1	KB-V1 cytotox inconclusive, SW480 rereplic 13µM
O=C(NC(=S)Nc1cccc(Cl)c1Cl)C1CC1	KB-3-1 tox inconclusive
CC(C)C(=O)c1cn(CC(=O)NCc2ccco2)c2ccccc12	KCNH2 3.1 inh inconclusive, SW480 rereplic inconclusive
CCc1ccc(Nc2cc(C)nc3nc(Cc4ccc(Cl)cc4)nn23)cc1	KB-3-1 tox 21µM, KB-V1 cytotox inconclusive (no result: hERG WT inh, KCNH2 3.1 inh, MCF10A rereplic, SW480 rereplic)
Cc1nc(-n2nc(C)c(CCC(C)C)c2C)sc1C(=O)Nc1cccc(Cl)c1C	none (no result: hERG WT inh, KCNH2 3.1 inh, MCF10A rereplic, SW480 rereplic)
COc1cc(CSc2nnnn2-c2ccc(C)cc2)cc(OC)c1OC	KB-3-1 tox 10.3µM, KB-V1 cytotox 2.06µM
COc1ccc(CCNC(=O)C(C(=O)c2ccccc2)n2ccccc2=O)cc1OC (stereo unspecified)	KB-V1 cytotox inconclusive
O=C(Nc1ccc(Cl)c(Cl)c1)Nc1ccc(N2CCCC2)c(S(=O)(=O)Nc2ccccc2Cl)c1	KB-3-1 tox 5.2µM, KB-V1 cytotox 23µM, MCF10A rereplic inconclusive, SW480 rereplic inconclusive
CCOCCCNC(=O)C(=O)Nc1c2c(nn1-c1ccc(OC)cc1)CSC2	none (no result: hERG WT inh, KCNH2 3.1 inh, MCF10A rereplic, SW480 rereplic)
Cn1c(=O)oc2cc(S(=O)(=O)N3CCN(c4ccccc4F)CC3)ccc21	none
Cc1ccc(-n2c(O)c(C=Nc3ccc4c(c3)OCO4)c3ccccc3c2=O)cc1C	none
CCCS(=O)(=O)c1nc(S(=O)(=O)c2ccc(C)cc2)c(N2CCN(CC)CC2)s1	none
OCCNc1nc(N2CCN(Cc3ccccc3)CC2)nc2ccccc12	KB-V1 cytotox 21µM
COc1cccc(CN2C(=O)c3cccc(N)c3C2=O)c1	MCF10A rereplic 18µM, SW480 rereplic inconclusive
Cn1nc(-c2ccc(Cl)cc2)c2cc(C(=O)NCCCN3CCCC3)sc21	KB-3-1 tox inconclusive, MCF10A rereplic 23µM, SW480 rereplic inconclusive
Oc1ccc(CN2CCCc3ccccc32)c2cccnc12	KB-3-1 tox 23.1µM, KB-V1 cytotox inconclusive

Source: PubChem BioAssay
